Assay results: the supplement of paper PMC6555819

tested on: PPARg homodimer (NR concentration 180 nM); test: PBM binding z-score (relative to random genomic background probes); higher = stronger binding; sequences stand for … in GC…GCGATTGACAGCGTAGAATGAAGG
Outline: (§1)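 On custom Agilent 4×180K arrays, double-stranded probes with 34-nt variable regions carried direct-repeat seeds, single-nucleotide variants, half-site ablations or random human genomic background. Ligand-free nuclear receptor dimers were applied for 1 h, and binding was read with antibodies against each partner (one per run). Binding z-scores come from regression-normalized fluorescence, with the random background probes as reference.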

Sequence	PBM binding z-score
TCTTGTAGATCAAACGTTAAGAAAGCCGAAGCCT	-0.0553
GATACAGGGTCAGCTAGATGCCAGAGTATGGAAA	3.16
CGTACAGGGTCAGCTAGGCCAGAGTAGGGACGGC	1.47
ATCGAAAGGTCGAGGTGAGTCTAGAGAAAGGGAA	1.92
TATAGTTGGTCACGGAGGTCACACACGACGGGTA	2.56
CGAACGAGGGCATGAGTTGATAGTAAATGCCGAT	-0.00807
CCTACTGAGCCAAGGTCATTGATCAGTCAAAGCA	2.66
ATCTCTTGGTAAAGATAGTTCAGTGAATGCAAAT	0.879
TCTATTAGTTGAGTAGGGCAACCGAAACAGCGGA	0.0171
TCATATAGGTAATACTGGTGAAAGTCGGCATCTA	0.814
GGAAAGAGGGCATTCGAGTTGATAGCATGGCGAT	0.828
TCTTGTATATCAATAGAGGTTAAGAAAGTGCGCT	0.383
TCTCGGAGGACAAGAAAGGTCAGAGCTCGACATC	2.62
CCTATTAGTTGACTATAAGGGCAACCGAAGCTCG	0.891
AGAACGAGGGCACGCTGAGTTGATAGGAGAGTAG	0.451
ACTATTAGTTGAGACGAGGGAAACCGATAGGTTG	0.465
GGAACGAGGGCAAGTTGAGAGCAGAGTTTGATGG	0.391
CGTCAAAGTTCAATTAAGGTAACGTAAAGCACGC	3.06

tested on: PXR:RXRa (NR concentration 270 nM, RXRa partner concentration 90 nM); test: as above
Outline: as §1

Sequence	PBM binding z-score
CCTACTGGGCCATTCAGAGGTCATTTATCATATG	4.91
CCGAGTAGCTTATGGGGCATTCAGGCAACGGTGA	-0.731
CCTACTGGGCCATTTAGAGGTCATTGATCATATG	4.7
CGAACGAGGGCATGAGTTGGTAGCAAATGCCGAT	0.171
TATACAGGTTCAAAGGCCAGAGTACGAATGTCGA	2.53
CCGACTCGGGCAAGGTTACCATAACGCACAGCCA	0.246
CCTACCGGGCCACGAAAGGTCATTGATTCAGTGA	5.44
TGAATGAGGTTAAAGATCAGAGAACGTGGCGTCG	2
TCCGCTAGGTCAACGATGGTCAGCTAATCTGCTA	1.19
GCGACTGGGGCAAAGCAGGTTACCAAAAGGTTGG	0.48
CCTACTGGGCCATCAGGTAATTGATATCAACGTT	-0.337
TCATATAAGTAAATGCTAGGTGAAAGTCCGATCT	0.626
CCGAGTAGGTTATGGGGCACTCAGGCAACGGTGA	-0.0743
TCTTGTAGATCATTAGAGGTTAAGAAAGTGCGCT	3.16
ATATGTAGGTTAAGGGTCATTGAGGTTGGTTCGC	5.1
ACTAGCAGGCCAAGGGGCACTCAAGATTAGTCCG	-0.175
TAGCCGAGGTCAGATCGGGCCAGTATACGCTATA	4.38
GCGACAGGGGCAAAGCAGGTTACCATAAGGTTGG	0.934
CCTTACGGGTCACTGATAGGTTATAGCATTTGGA	3.6
CCTACTGGGCCCCGAAAGGTCATTGATTCAGTGA	4.66

Sequence	PBM binding z-score
ACTATTAGTTGACATAGGGCAACCGATACGACGC	0.547
CTTGCTAGGTCATGGTCAGCTAATCTACAGTATG	1.45
TCTTGTAGATCAAACGTTAAGAAAGCCGAAGCCT	0.00909
GATACAGGGTCAGCTAGATGCCAGAGTATGGAAA	2.14
CGTACAGGGTCAGCTAGGCCAGAGTAGGGACGGC	2.28
ATCGAAAGGTCGAGGTGAGTCTAGAGAAAGGGAA	3.05
TATAGTTGGTCACGGAGGTCACACACGACGGGTA	4.66
CGAACGAGGGCATGAGTTGATAGTAAATGCCGAT	0.636
CCTACTGAGCCAAGGTCATTGATCAGTCAAAGCA	3.69
ATCTCTTGGTAAAGATAGTTCAGTGAATGCAAAT	0.78
TCTATTAGTTGAGTAGGGCAACCGAAACAGCGGA	-0.0938
TCATATAGGTAATACTGGTGAAAGTCGGCATCTA	0.689
GGAAAGAGGGCATTCGAGTTGATAGCATGGCGAT	4.41
TCTTGTATATCAATAGAGGTTAAGAAAGTGCGCT	3
TCTCGGAGGACAAGAAAGGTCAGAGCTCGACATC	3.55
CCTATTAGTTGACTATAAGGGCAACCGAAGCTCG	0.229
AGAACGAGGGCACGCTGAGTTGATAGGAGAGTAG	1.1
ACTATTAGTTGAGACGAGGGAAACCGATAGGTTG	-0.464
GGAACGAGGGCAAGTTGAGAGCAGAGTTTGATGG	0.927
CGTCAAAGTTCAATTAAGGTAACGTAAAGCACGC	5.26

tested on: PXR homodimer (NR concentration 270 nM); test: as above
Outline: as §1

Sequence	PBM binding z-score
CCTACTGGGCCATTCAGAGGTCATTTATCATATG	2.24
CCGAGTAGCTTATGGGGCATTCAGGCAACGGTGA	-0.54
CCTACTGGGCCATTTAGAGGTCATTGATCATATG	2.25
CGAACGAGGGCATGAGTTGGTAGCAAATGCCGAT	-0.43
TATACAGGTTCAAAGGCCAGAGTACGAATGTCGA	1.35
CCGACTCGGGCAAGGTTACCATAACGCACAGCCA	-0.0787
CCTACCGGGCCACGAAAGGTCATTGATTCAGTGA	2.13
TGAATGAGGTTAAAGATCAGAGAACGTGGCGTCG	0.0576
TCCGCTAGGTCAACGATGGTCAGCTAATCTGCTA	-0.762
GCGACTGGGGCAAAGCAGGTTACCAAAAGGTTGG	-0.452
CCTACTGGGCCATCAGGTAATTGATATCAACGTT	-0.167
TCATATAAGTAAATGCTAGGTGAAAGTCCGATCT	0.422
CCGAGTAGGTTATGGGGCACTCAGGCAACGGTGA	-0.0972
TCTTGTAGATCATTAGAGGTTAAGAAAGTGCGCT	0.436
ATATGTAGGTTAAGGGTCATTGAGGTTGGTTCGC	4.17
ACTAGCAGGCCAAGGGGCACTCAAGATTAGTCCG	-0.332
TAGCCGAGGTCAGATCGGGCCAGTATACGCTATA	-0.437
GCGACAGGGGCAAAGCAGGTTACCATAAGGTTGG	-0.112
CCTTACGGGTCACTGATAGGTTATAGCATTTGGA	0.321
CCTACTGGGCCCCGAAAGGTCATTGATTCAGTGA	1.26

Sequence	PBM binding z-score
ACTATTAGTTGACATAGGGCAACCGATACGACGC	0.504
CTTGCTAGGTCATGGTCAGCTAATCTACAGTATG	-0.306
TCTTGTAGATCAAACGTTAAGAAAGCCGAAGCCT	-0.155
GATACAGGGTCAGCTAGATGCCAGAGTATGGAAA	-0.221
CGTACAGGGTCAGCTAGGCCAGAGTAGGGACGGC	-0.805
ATCGAAAGGTCGAGGTGAGTCTAGAGAAAGGGAA	0.144
TATAGTTGGTCACGGAGGTCACACACGACGGGTA	1.06
CGAACGAGGGCATGAGTTGATAGTAAATGCCGAT	0.316
CCTACTGAGCCAAGGTCATTGATCAGTCAAAGCA	2.46
ATCTCTTGGTAAAGATAGTTCAGTGAATGCAAAT	0.85
TCTATTAGTTGAGTAGGGCAACCGAAACAGCGGA	-0.0884
TCATATAGGTAATACTGGTGAAAGTCGGCATCTA	-0.083
GGAAAGAGGGCATTCGAGTTGATAGCATGGCGAT	1.31
TCTTGTATATCAATAGAGGTTAAGAAAGTGCGCT	0.496
TCTCGGAGGACAAGAAAGGTCAGAGCTCGACATC	0.191
CCTATTAGTTGACTATAAGGGCAACCGAAGCTCG	0.676
AGAACGAGGGCACGCTGAGTTGATAGGAGAGTAG	0.0753
ACTATTAGTTGAGACGAGGGAAACCGATAGGTTG	-0.0777
GGAACGAGGGCAAGTTGAGAGCAGAGTTTGATGG	0.275
CGTCAAAGTTCAATTAAGGTAACGTAAAGCACGC	3.98
